Measured values reported in PubChem BioAssay (NCATS).
Results filed as inconclusive are left out. Entries that show only a call come without a potency. Active and inactive are the calls of the source. Calls come from the whole dose curve; as a rule, active = well fitted cell-killing curve with a large enough effect; inconclusive = small, poorly fitted or top-dose-only effect, or effect the other way; inactive = no such curve, though single readings can be large or run the other way.
Potency is the fitted concentration of half-maximal effect.

Test: Cell Viability - LYMP2-004 (AID 966); note: nearly all actives have a fitted effect of over 65% in size
Conditions: LYMP2-004 lymphoblastoid cell viability, qHTS; series mostly up to 92.2 µM
From the text: NIH Chemical Genomics Center [NCGC]
NIH Molecular Libraries Screening Centers Network [MLSCN]
National Institutes of Environmental Health Sciences [NIEHS]
National Toxicology Program [NTP]
We have developed a 1536-well cell-based assay for quantitative high throughput screening (qHTS) against a number of cell lines to determine in vitro cytotoxicity of small molecules. This particular assay uses a human lymphoblastoid cell line (LYMP2-004) purchased from Coriell Institute for Medical Research.
NCGC Assay Protocol Summary:
The CellTiter-Glo luminescent cell viability assay (Promega) is a homogeneous method to measure the number of viable cells in culture. The end point readout of this assay is based on quantitation of intracellular ATP, an indicator of metabolic activity, using the luciferase reaction. Luciferase catalyzes the oxidation of beetle Luciferin to oxyluciferin and light in the presence of ATP. The luminescent signal is proportional to amount of ATP present.
Using the CellTiter-Glo luminescent cell viability assay, the amount of cellular ATP was measured in the lymphoblastoid cell line with complete culture medium following compound treatment for 24 hours. The assay was performed in opaque white Kalypsys 1536-well plates. In the screen, tetraoctylammonium bromide was used as positive control. Library compounds were measured for their ability to cause acute toxicity in the cell line, as reflected by a decrease in intracellular ATP levels, in a concentration-dependent manner. […] AC50 values were determined from concentration-response data modeled with the standard Hill equation.
qHTS protocol for CellTiter Glo lymphoblastoid cellular assay
[Step] [Parameter] [Value] [Description]
1. Reagent; 5 uL; 2500 lymphoblastoid cells/well
2. Time; 5 hr; 37 C incubation
4. Controls; 23 nL; Tetraoctylammonium bromide 6.4pM to 92 uM
5. Time; 24 hr; 37 C incubation
6. Reagent; 5 uL; CellTiter Glo reagent
7. Time; 30 min; Room Temperature
8. Detection; Luminescence; Viewlux plate reader
Keywords: cell viability, cytotoxicity, lymphoblastoid cell line, luminescence, NTPHTS, NTPHTS_NCGC, NIEHS, DSSTox, MLSMR, MLSCN, NIH Roadmap, qHTS, NCGC
In the case of `CC(=O)Oc1ccc(C(c2ccc(OC(C)=O)cc2)c2ccccn2)cc1`, the Potency is reported as “inactive”.
For `O=C1OC(c2ccc(O)cc2)(c2ccc(O)cc2)c2ccccc21`, the Potency was “inactive”.
In the case of `CC(O)C(=O)O` (stereo not given), the Potency is reported as “inactive”.
In the case of `O=c1ccc2ccccc2o1`, the Potency is reported as “inactive”.
For `CC(=O)O[C@]1(C(C)=O)CC[C@H]2[C@@H]3C[C@H](C)C4=CC(=O)CC[C@]4(C)[C@H]3CC[C@@]21C`, the Potency was 31.6 µM (active).
With `COc1cccc2c1C(=O)c1c(O)c3c(c(O)c1C2=O)C[C@@](O)(C(=O)CO)C[C@@H]3O[C@H]1C[C@H](N)[C@H](O)[C@H](C)O1` the Potency was 0.501 µM (active).
In the case of `O=C(O)CCCCC(=O)O`, the Potency is reported as “inactive”.
For `CC(C)(C)CC(C)(C)c1ccc(OCCOCC[N+](C)(C)Cc2ccccc2)cc1`, the Potency was 39.8 µM (active).
For `COC1=CC(=O)C[C@@H](C)[C@]12Oc1c(Cl)c(OC)cc(OC)c1C2=O`, the Potency was “inactive”.
For `CN(C)/N=N/c1nc[nH]c1C(N)=O`, the Potency was “inactive”.
For `CC/C(=C(/CC)c1ccc(O)cc1)c1ccc(O)cc1`, the Potency was “inactive”.
In the case of `Oc1ccc(O)cc1`, the Potency is reported as 39.8 µM (active).
For `C=CCc1ccc(O)c(OC)c1`, the Potency was “inactive”.
For `C[C@]12CC[C@@H]3c4ccc(O)cc4CC[C@H]3[C@@H]1CC[C@@H]2O`, the Potency was “inactive”.
In the case of `Nc1ccc(C(=O)O)cc1`, the Potency is reported as “inactive”.
